Common to all, as to test: DAPPL (digital affinity profiling via proximity ligation, sequencing); 10 mM Tris-HCl pH 7.5, 50 mM NaCl, 1 mM DTT, 4% glycerol, room temperature, 30 min; GST-TFs on glutathione beads, 16-mer random dsDNA library, 0.1% formaldehyde crosslink after washing; high values mean tight binding
Common to all, as to details: protein: recombinant; tags: N-terminal GST; dsDNA, one strand shown

One assay concerns the target T1, ERF (Homo sapiens, UniProt P50548 1-548).
T1 sequence: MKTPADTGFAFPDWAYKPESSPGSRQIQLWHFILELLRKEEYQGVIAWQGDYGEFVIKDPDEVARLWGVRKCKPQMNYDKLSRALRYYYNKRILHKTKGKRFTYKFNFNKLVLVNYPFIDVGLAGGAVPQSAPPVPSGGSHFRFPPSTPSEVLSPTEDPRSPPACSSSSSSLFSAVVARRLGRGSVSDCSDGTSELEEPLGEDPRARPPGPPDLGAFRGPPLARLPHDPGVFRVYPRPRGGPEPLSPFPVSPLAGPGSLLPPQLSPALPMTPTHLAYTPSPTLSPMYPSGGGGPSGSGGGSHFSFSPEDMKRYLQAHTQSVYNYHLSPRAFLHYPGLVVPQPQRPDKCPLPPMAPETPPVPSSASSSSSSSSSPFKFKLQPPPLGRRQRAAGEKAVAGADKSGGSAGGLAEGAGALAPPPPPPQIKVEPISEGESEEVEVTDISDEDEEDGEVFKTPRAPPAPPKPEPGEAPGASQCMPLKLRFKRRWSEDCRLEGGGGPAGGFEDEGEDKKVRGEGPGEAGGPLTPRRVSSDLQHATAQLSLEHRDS
Put shortly:
(§1)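 Beads coated with glutathione captured GST-fused human transcription factors that had been expressed in yeast, and the factors were then given DNA barcodes and pooled with a tag-only sample. The pools were incubated with 200 nmole of a random double-stranded 16-mer DNA library in Tris/NaCl/DTT/glycerol buffer for 30 min at room temperature, washed, crosslinked with 0.1% formaldehyde and proximity-ligated with BsaI/T4 ligase at 37 °C for 1 h. PCR amplification and Illumina NextSeq500 sequencing came last. Binding signal is each hexamer's read frequency for a factor divided by its frequency for the tag-only sample.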

A further assay has as its target T2, ETV3L (Homo sapiens, UniProt Q6ZN32 1-361).
T2 sequence: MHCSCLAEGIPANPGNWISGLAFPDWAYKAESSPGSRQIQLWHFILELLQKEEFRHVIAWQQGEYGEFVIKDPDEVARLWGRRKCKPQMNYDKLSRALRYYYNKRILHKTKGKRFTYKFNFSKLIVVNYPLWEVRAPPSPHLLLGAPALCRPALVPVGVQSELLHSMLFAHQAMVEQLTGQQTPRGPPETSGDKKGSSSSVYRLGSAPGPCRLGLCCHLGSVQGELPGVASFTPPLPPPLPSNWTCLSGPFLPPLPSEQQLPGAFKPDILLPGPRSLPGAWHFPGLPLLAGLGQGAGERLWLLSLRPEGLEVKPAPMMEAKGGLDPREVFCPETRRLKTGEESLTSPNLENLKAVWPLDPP
Put shortly:
as §1

For the next assay, the target named is T3, ETS2 (Homo sapiens, UniProt P15036 1-469).
T3 sequence: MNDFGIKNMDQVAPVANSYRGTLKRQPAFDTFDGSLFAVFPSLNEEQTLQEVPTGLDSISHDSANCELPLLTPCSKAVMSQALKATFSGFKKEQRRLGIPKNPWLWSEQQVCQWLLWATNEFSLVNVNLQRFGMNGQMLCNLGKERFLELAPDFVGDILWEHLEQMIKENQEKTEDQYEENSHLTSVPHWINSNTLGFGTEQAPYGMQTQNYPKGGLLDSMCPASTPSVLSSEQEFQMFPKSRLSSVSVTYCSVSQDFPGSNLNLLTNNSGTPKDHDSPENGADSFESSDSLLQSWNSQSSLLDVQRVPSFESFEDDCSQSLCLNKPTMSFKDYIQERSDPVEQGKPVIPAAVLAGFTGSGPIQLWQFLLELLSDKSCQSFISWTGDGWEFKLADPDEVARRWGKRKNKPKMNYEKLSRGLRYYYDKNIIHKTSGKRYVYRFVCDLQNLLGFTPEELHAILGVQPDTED
Put shortly:
as §1

Another assay addresses T4, SPDEF (Homo sapiens, UniProt O95238 1-335).
T4 sequence: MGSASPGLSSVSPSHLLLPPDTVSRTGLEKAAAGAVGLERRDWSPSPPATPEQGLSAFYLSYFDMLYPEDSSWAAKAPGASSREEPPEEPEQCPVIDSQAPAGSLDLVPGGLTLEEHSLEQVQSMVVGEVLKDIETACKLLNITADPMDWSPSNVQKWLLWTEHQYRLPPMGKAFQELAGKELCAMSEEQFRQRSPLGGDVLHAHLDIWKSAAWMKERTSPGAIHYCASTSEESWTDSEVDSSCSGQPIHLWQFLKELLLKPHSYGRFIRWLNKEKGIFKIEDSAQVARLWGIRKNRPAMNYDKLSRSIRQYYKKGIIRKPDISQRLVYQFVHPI
Put shortly: as §1

The target in a further assay is T5, ETV7 (Homo sapiens, UniProt Q9Y603 1-341).
T5 sequence: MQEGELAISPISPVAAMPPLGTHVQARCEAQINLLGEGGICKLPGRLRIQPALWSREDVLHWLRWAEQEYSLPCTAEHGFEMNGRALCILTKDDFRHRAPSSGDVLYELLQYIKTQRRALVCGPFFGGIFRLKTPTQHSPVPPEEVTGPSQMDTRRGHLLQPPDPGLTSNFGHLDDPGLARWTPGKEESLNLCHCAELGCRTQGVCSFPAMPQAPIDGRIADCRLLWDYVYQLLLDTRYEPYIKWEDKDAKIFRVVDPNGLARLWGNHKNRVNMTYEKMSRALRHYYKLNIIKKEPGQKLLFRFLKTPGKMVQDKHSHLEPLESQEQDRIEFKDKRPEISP
Put shortly: as §1

The target in another assay is T6, ELF5 (Homo sapiens, UniProt Q9UKW6-2 1-255).
T6 sequence: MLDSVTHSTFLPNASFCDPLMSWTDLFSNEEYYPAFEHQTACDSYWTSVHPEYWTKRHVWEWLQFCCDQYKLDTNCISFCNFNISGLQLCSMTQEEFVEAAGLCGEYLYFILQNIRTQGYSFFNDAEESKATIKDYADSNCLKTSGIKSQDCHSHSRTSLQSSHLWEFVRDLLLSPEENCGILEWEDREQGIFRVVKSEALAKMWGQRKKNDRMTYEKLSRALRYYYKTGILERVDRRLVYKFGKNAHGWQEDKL
Put shortly: as §1

For another assay, the target named is T7, ETV3 (Homo sapiens, UniProt P41162-2 1-143).
T7 sequence: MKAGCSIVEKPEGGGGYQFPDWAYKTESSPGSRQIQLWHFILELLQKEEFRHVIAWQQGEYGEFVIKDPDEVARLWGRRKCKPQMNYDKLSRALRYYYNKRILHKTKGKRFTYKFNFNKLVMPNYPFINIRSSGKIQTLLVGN
Put shortly:
as §1

In a further assay the target is ETV6 (Homo sapiens, UniProt P41212 1-452). Put shortly:
as §1

ETV6, sequence (P41212 whole entry): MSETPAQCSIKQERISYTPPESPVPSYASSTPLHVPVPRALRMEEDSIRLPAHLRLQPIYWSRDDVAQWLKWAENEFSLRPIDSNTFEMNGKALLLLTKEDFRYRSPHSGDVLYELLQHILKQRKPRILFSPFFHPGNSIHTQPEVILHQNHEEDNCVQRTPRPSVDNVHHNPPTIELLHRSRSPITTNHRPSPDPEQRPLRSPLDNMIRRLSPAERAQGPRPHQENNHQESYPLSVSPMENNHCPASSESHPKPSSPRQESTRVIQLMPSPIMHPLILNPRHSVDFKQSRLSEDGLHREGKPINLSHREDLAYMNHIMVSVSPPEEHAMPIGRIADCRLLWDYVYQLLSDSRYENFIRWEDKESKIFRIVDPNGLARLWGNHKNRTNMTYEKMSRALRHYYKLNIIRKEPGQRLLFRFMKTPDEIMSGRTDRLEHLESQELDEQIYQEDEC

Consider TGTTGC, for which the binding signal was 1.46 fold enrichment (6-mer frequency, TF over GST control) in the assay with ERF; 1.37 fold enrichment (6-mer frequency, TF over GST control) with ETV3L; 1.3 fold enrichment (6-mer frequency, TF over GST control) in the assay with ETS2; 1.33 fold enrichment (6-mer frequency, TF over GST control) with SPDEF; 1.27 fold enrichment (6-mer frequency, TF over GST control) with ETV7; 1.3 fold enrichment (6-mer frequency, TF over GST control) in the assay with ELF5. Also, the binding signal is 1.56 fold enrichment (6-mer frequency, TF over GST control) with ETV3 and 1.33 fold enrichment (6-mer frequency, TF over GST control) in the assay with ETV6.

As to AAGAAA, the binding signal with ERF was 1.24 fold enrichment (6-mer frequency, TF over GST control); with ETV3L it was 1.26 fold enrichment (6-mer frequency, TF over GST control); in the assay with ETS2 it was 1.24 fold enrichment (6-mer frequency, TF over GST control); in the assay with SPDEF, 1.09 fold enrichment (6-mer frequency, TF over GST control); in the assay with ETV7, 1.26 fold enrichment (6-mer frequency, TF over GST control); with ELF5, 1.2 fold enrichment (6-mer frequency, TF over GST control). Moreover, the binding signal was 1.16 fold enrichment (6-mer frequency, TF over GST control) in the assay with ETV3 and 1.22 fold enrichment (6-mer frequency, TF over GST control) with ETV6.

For the sequence GTTTCC, the binding signal with ERF was 2.49 fold enrichment (6-mer frequency, TF over GST control); in the assay with ETV3L, 2.7 fold enrichment (6-mer frequency, TF over GST control); with ETS2, 2.82 fold enrichment (6-mer frequency, TF over GST control); with SPDEF, 2.75 fold enrichment (6-mer frequency, TF over GST control); with ETV7, 2.86 fold enrichment (6-mer frequency, TF over GST control); in the assay with ELF5, 3.9 fold enrichment (6-mer frequency, TF over GST control). In addition, the binding signal with ETV3 is 3.01 fold enrichment (6-mer frequency, TF over GST control); with ETV6 it was 3.24 fold enrichment (6-mer frequency, TF over GST control).

In the case of CTACGC, the binding signal with ERF is 1.72 fold enrichment (6-mer frequency, TF over GST control); in the assay with ETV3L it was 1.5 fold enrichment (6-mer frequency, TF over GST control); in the assay with ETS2, 1.59 fold enrichment (6-mer frequency, TF over GST control); in the assay with SPDEF it was 1.56 fold enrichment (6-mer frequency, TF over GST control); with ETV7, 1.42 fold enrichment (6-mer frequency, TF over GST control); with ELF5, 1.49 fold enrichment (6-mer frequency, TF over GST control). Further, the binding signal with ETV3 is 1.59 fold enrichment (6-mer frequency, TF over GST control); with ETV6 it was 1.64 fold enrichment (6-mer frequency, TF over GST control).

Take ACTCTG: the binding signal was 1.43 fold enrichment (6-mer frequency, TF over GST control) with ERF; 1.28 fold enrichment (6-mer frequency, TF over GST control) in the assay with ETV3L; 1.29 fold enrichment (6-mer frequency, TF over GST control) in the assay with ETS2; 1.16 fold enrichment (6-mer frequency, TF over GST control) in the assay with SPDEF; 1.21 fold enrichment (6-mer frequency, TF over GST control) with ETV7; 1.2 fold enrichment (6-mer frequency, TF over GST control) in the assay with ELF5. Besides, the binding signal is 1.27 fold enrichment (6-mer frequency, TF over GST control) with ETV3 and 1.23 fold enrichment (6-mer frequency, TF over GST control) in the assay with ETV6.

As for TGTATG, the binding signal was 1.31 fold enrichment (6-mer frequency, TF over GST control) in the assay with ERF; 1.23 fold enrichment (6-mer frequency, TF over GST control) with ETV3L; 1.26 fold enrichment (6-mer frequency, TF over GST control) with ETS2; 1.35 fold enrichment (6-mer frequency, TF over GST control) with SPDEF; 1.19 fold enrichment (6-mer frequency, TF over GST control) with ETV7; 1.22 fold enrichment (6-mer frequency, TF over GST control) with ELF5. Moreover, the binding signal with ETV3 was 1.29 fold enrichment (6-mer frequency, TF over GST control); in the assay with ETV6, 1.16 fold enrichment (6-mer frequency, TF over GST control).
